The text below walks through data of ChEMBL document CHEMBL1961873, “Compounds: GSK PKIS; Assays: Nanosyn kinase panel” (2012).

Assay [1] has as its target Platelet-derived growth factor receptor beta (Homo sapiens) (UniProt P09619). To be noted: at 1 µM.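 Also: each value is a mean percent inhibition.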
The target in assay [2] is Tyrosine-protein kinase FRK (Homo sapiens) (UniProt P42685). To be noted: at 0.1 µM.
The target is the same in assay [3]. To be noted: at 1 µM.
Assay [4] deals with Protein-tyrosine kinase 2-beta (Homo sapiens) (UniProt Q14289). To be noted: at 0.1 µM.
Assay [5] has the same target. The settings on record: at 1 µM.
Assay [6] addresses Proto-oncogene tyrosine-protein kinase receptor Ret (Homo sapiens) (UniProt P07949). To be noted: at 0.1 µM.
Assay [7] shares this target. The settings on record: at 1 µM.
Assay [8] relates to Proto-oncogene tyrosine-protein kinase receptor Ret (Homo sapiens), P07949 [V804L]. To be noted: at 0.1 µM.
The test system is the same in assay [9]. The settings on record: at 1 µM.
Assay [10] concerns Proto-oncogene tyrosine-protein kinase receptor Ret (Homo sapiens), P07949 [Y791F]. To be noted: at 0.1 µM.
The test system is the same in assay [11]. To be noted: at 1 µM.
For assay [12], the target named is Macrophage-stimulating protein receptor (Homo sapiens) (UniProt Q04912). The settings on record: at 0.1 µM.
Assay [13] shares this target. To be noted: at 1 µM.
Assay [14] addresses Proto-oncogene tyrosine-protein kinase ROS (Homo sapiens) (UniProt P08922). To be noted: at 1 µM.
Assay [15] has as its target Proto-oncogene tyrosine-protein kinase Src (Homo sapiens) (UniProt P12931). The settings on record: at 0.1 µM.
The target is the same in assay [16]. To be noted: at 1 µM.
Assay [17] deals with Tyrosine-protein kinase Srms (Homo sapiens) (UniProt Q9H3Y6). To be noted: at 0.1 µM.
Assay [18] has the same target. To be noted: at 1 µM.
For assay [19], the target named is Tyrosine-protein kinase SYK (Homo sapiens) (UniProt P43405). To be noted: at 0.1 µM.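 Also: reported percentages are mean inhibition values for SYK.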
The target in assay [20] is Proto-oncogene tyrosine-protein kinase ROS (Homo sapiens) (UniProt P08922). To be noted: at 0.1 µM.
Sequence of Proto-oncogene tyrosine-protein kinase ROS (Homo sapiens) (P08922 whole entry): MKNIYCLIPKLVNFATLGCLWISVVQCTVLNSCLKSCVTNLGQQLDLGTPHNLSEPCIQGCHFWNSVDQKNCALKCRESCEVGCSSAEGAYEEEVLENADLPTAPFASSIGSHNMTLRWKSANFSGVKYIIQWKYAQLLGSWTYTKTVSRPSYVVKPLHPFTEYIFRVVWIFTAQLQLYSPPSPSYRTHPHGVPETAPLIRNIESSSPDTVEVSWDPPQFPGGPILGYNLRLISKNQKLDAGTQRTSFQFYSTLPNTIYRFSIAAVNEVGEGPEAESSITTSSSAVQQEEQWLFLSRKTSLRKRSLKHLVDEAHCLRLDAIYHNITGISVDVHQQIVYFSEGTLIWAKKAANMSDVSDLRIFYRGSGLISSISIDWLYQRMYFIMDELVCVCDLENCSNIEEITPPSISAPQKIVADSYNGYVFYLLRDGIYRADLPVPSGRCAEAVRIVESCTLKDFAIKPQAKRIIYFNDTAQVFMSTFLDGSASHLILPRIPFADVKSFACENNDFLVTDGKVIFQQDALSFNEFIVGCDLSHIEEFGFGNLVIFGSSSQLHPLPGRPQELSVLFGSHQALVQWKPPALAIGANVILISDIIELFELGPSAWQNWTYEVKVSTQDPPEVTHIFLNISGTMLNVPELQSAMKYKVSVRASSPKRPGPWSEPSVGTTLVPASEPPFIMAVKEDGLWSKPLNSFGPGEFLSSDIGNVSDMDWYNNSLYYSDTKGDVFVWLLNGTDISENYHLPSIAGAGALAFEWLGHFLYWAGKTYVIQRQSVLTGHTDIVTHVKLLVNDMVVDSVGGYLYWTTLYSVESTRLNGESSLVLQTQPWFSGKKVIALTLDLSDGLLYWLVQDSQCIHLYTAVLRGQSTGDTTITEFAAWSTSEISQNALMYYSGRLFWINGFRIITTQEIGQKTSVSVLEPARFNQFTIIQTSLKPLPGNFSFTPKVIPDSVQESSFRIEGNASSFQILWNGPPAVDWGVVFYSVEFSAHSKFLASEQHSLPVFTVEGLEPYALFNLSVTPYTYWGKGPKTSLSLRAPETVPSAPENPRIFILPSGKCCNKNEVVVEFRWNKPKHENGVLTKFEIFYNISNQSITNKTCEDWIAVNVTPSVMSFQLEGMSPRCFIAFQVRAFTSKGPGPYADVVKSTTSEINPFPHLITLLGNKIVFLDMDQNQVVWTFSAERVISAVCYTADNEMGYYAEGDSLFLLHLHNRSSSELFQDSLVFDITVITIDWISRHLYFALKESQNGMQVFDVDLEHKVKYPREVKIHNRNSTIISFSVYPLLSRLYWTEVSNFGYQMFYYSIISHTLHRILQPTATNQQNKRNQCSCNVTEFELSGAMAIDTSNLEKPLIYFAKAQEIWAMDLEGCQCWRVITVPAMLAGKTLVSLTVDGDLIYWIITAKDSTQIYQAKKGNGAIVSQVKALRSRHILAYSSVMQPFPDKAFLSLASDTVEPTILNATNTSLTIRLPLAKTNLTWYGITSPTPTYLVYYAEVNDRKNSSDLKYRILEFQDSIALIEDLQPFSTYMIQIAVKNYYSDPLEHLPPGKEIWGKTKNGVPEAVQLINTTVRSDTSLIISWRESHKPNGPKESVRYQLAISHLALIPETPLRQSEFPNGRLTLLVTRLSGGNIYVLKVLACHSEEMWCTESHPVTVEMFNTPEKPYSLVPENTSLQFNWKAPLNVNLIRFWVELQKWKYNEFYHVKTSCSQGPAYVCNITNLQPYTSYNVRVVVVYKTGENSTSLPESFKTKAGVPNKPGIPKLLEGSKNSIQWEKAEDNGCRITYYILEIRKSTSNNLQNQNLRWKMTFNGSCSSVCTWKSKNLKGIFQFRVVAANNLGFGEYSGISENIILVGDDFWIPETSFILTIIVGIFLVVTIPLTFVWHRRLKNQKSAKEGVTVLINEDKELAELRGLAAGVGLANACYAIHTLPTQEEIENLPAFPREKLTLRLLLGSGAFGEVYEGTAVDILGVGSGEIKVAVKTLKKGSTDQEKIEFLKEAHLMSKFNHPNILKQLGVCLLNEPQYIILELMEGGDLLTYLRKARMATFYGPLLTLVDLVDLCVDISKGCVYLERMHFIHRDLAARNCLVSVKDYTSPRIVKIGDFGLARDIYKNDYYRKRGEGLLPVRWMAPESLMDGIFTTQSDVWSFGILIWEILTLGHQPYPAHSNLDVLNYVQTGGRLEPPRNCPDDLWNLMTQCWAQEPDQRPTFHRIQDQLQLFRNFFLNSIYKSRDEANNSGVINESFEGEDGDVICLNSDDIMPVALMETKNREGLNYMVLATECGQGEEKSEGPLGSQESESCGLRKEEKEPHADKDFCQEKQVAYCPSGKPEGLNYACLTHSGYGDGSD

Sequence of Platelet-derived growth factor receptor beta (Homo sapiens) (P09619 whole entry): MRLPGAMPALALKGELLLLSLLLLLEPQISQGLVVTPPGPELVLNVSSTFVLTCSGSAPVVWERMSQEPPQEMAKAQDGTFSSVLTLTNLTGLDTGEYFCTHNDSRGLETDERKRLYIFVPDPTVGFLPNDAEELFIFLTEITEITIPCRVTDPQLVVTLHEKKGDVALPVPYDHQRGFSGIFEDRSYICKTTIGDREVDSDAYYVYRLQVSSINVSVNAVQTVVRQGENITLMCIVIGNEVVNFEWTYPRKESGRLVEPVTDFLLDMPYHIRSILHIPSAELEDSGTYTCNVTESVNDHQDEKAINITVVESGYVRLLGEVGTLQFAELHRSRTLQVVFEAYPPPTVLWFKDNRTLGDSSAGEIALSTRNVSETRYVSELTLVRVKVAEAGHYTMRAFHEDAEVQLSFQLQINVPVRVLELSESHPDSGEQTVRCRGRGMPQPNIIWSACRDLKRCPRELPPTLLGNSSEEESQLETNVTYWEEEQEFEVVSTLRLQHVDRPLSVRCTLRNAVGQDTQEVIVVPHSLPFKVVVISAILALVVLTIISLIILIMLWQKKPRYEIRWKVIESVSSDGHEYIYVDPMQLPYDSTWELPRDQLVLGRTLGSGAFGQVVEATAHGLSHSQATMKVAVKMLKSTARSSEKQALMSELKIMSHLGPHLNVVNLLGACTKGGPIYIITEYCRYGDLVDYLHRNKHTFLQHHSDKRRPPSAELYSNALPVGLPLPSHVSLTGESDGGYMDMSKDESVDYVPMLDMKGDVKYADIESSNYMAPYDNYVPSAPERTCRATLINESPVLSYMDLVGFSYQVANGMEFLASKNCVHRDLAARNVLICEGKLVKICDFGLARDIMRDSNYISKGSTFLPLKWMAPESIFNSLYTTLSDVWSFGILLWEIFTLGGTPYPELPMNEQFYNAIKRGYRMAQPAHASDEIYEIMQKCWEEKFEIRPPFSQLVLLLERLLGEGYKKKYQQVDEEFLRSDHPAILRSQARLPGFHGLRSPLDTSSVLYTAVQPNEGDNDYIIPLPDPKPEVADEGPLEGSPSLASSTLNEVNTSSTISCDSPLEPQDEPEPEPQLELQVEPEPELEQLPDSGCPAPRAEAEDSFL
Sequence of Proto-oncogene tyrosine-protein kinase receptor Ret (Homo sapiens), P07949 [V804L] (P07949 whole entry V804L): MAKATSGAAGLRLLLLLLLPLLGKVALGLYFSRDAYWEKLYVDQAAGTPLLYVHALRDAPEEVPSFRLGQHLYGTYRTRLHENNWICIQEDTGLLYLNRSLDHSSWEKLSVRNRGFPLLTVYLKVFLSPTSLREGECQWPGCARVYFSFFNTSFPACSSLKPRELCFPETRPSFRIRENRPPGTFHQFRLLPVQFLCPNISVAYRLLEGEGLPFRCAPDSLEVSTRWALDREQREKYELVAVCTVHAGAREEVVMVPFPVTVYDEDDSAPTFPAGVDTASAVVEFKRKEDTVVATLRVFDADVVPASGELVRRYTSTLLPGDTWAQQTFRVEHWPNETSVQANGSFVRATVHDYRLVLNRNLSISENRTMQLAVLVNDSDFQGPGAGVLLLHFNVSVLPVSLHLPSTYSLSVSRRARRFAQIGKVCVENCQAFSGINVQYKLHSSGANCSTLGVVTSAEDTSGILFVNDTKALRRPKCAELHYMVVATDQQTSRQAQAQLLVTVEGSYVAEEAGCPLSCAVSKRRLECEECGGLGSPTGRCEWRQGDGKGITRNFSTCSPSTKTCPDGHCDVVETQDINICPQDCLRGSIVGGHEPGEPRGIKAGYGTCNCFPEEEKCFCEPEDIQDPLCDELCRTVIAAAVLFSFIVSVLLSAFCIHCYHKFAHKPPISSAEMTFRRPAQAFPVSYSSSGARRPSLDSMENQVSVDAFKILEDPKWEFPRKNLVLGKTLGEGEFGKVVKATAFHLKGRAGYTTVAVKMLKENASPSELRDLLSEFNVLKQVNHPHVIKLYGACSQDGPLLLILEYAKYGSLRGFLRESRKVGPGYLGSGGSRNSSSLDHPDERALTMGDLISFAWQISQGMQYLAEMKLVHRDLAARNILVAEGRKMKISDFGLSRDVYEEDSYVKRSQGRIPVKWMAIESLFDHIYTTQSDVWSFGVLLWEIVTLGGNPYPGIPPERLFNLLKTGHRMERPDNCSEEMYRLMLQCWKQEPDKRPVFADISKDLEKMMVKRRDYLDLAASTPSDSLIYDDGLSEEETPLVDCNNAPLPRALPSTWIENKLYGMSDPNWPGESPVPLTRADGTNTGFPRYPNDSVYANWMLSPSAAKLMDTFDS
Sequence of Proto-oncogene tyrosine-protein kinase Src (Homo sapiens) (P12931 2-536 limits assumed): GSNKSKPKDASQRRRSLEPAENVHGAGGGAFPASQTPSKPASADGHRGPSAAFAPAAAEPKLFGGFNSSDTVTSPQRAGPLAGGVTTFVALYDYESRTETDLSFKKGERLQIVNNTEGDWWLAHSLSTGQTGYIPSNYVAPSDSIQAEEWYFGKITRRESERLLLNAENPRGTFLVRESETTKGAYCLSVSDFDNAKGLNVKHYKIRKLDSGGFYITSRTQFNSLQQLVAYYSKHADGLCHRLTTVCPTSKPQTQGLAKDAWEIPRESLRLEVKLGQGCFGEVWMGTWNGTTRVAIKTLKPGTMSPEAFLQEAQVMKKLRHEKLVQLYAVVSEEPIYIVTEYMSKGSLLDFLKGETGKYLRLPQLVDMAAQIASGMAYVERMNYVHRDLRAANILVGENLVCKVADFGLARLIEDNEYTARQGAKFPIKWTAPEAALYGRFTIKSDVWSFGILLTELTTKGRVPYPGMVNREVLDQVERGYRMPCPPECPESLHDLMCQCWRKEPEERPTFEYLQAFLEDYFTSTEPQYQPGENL
Sequence of Proto-oncogene tyrosine-protein kinase receptor Ret (Homo sapiens), P07949 [Y791F] (P07949 whole entry Y791F): as the sequence (P07949 whole entry V804L) above, with Y791F, L804V counted along it

Regarding `CCC(=O)Nc1ccc(C)c(-c2ccc(C(=O)NCC3CC3)cc2)c1`, the inhibition worked out at 0.71% in assay [1]; 2.5% in assay [2]; 2.55% in assay [3]; 11.8% in [4]; 6.44% in assay [5]; 7.45% in assay [6]. The inhibition turned out to be 6.85% in [7]; 1.64% in [8]; 2.22% in assay [9]; 4.76% in [10]; 6.48% in assay [11]; 9.18% in assay [12]. Further, the inhibition in assay [13] is 7.8%; in assay [14] it was 3.11%; in assay [15], 6.28%; in assay [16], 6.57%; in [17], -0.92%; in [18], -1.83%. In addition, the inhibition in assay [19] is 3.61%.

`Nc1nccc(-c2c(-c3ccc(F)cc3)ncn2C2CCC(O)CC2)n1` (stereo unspecified): the inhibition was 30.3% in assay [1]; -0.89% in assay [2]; 5.08% in assay [3]; -2.8% in [4]; 2.44% in assay [5]; 3.09% in [6]. In addition, the inhibition in [7] was 19.3%; in assay [8], 0.11%; in [9], 5.11%; in [10] it was 3.7%; in assay [11], 25.2%; in [12], 3.96%. For the same compound, the inhibition was 13.3% in assay [13]; 28.6% in [20]; 76.4% in assay [14]; 0.34% in assay [15]; 18.3% in [16]; -0.15% in [17]. In addition, the figures for the inhibition in [18] and in [19] were 2.5% and -1.99%, respectively.

As for `O=C1NC(=O)C(c2cccc(Cl)c2)=C1Nc1ccc(Cl)c(C(=O)O)c1`, the inhibition in assay [1] is 8.9%; in assay [2] it was -0.46%; in assay [3], 2.48%; in assay [4] it was 7.05%; in [5], 6.6%; in assay [6], 7.27%. Further, the inhibition stood at 3.52% in assay [7]; 5.17% in assay [8]; 7.71% in assay [9]; 3.26% in assay [10]; 13.8% in assay [11]; 5.57% in [12]. In addition, the inhibition worked out at 1.47% in assay [13]; 2% in assay [20]; 0.59% in assay [14]; 8.46% in assay [15]; 8.07% in assay [16]; 0.43% in assay [17]. For the same compound, the inhibition in [18] was found to be 0.54%; in [19], 1.85%.

`O=C(Nc1ccc(Oc2ccc3[nH]c(NC(=O)c4ccccc4)nc3c2)cc1)Nc1cc(C(F)(F)F)ccc1F`: the inhibition in assay [1] was found to be 31.1%; in [2] it was 1.86%; in [3], 2.1%; in assay [4], 5.27%; in [5], 14.2%; in assay [6], 62.6%. Moreover, the inhibition came to 90.2% in [7]; 25.4% in assay [8]; 78.7% in [9]; 38.6% in [10]; 87% in assay [11]; 0.56% in assay [12]. Further, the inhibition turned out to be 5.31% in assay [13]; 4.24% in [20]; 11.4% in assay [14]; 4.33% in [15]; 11.2% in [16]; 1.78% in assay [17]. Moreover, the inhibition was 4.56% in assay [18] and -1% in assay [19].

Take `CCN(CC)Cc1ccc(Nc2nccc(-c3cnn4ncccc34)n2)cc1`: the inhibition in assay [1] was found to be 71.8%; in assay [2] it was 2.63%; in [3], 3.76%; in assay [4], 24.8%; in [5], 81.3%; in assay [6] it was 4.61%. Moreover, the inhibition in assay [7] is 12.8%; in assay [8] it was 2.46%; in assay [9], 16.3%; in assay [10], 5.39%; in assay [11], 18.2%; in [12], 4.89%. Also, the inhibition in assay [13] is 22.4%; in [20] it was 34.5%; in [14], 70.5%; in assay [15], 10.3%; in [16], 38.2%; in [17], -1.32%. The inhibition is 0.74% in assay [18] and 1.59% in assay [19].

`COc1ccc2ncn(-c3cc(O[C@H](C)c4ccccc4Cl)c(C(N)=O)s3)c2c1`: the inhibition in assay [1] was 18.7%; in assay [2] it was 3.26%; in [3] it was 4.73%; in assay [4], 6.17%; in [5], 9.58%; in [7], 9.64%. Also, the inhibition in assay [8] was found to be 2.37%; in assay [9], 7.27%; in assay [10], 5.2%; in [11] it was 8.71%; in assay [12] it was 2.64%; in [13], 3.04%. Also, the inhibition was 6.54% in assay [20]; 10.9% in [14]; 6.13% in assay [15]; 5.73% in assay [16]; -3.68% in assay [17]; -2.35% in [18]. The inhibition in assay [19] was -1.79%.

As to `COc1cc2ncn(-c3cc(OCc4ccccc4C(F)(F)F)c(C(C)=O)s3)c2cc1OC`, the inhibition turned out to be 21.5% in [1]; 0.97% in assay [2]; 2.94% in assay [3]; 4.62% in assay [6]; 5.58% in assay [7]; 5.33% in assay [8]. The inhibition in assay [9] came out at 9.72%; in [10], 7.72%; in assay [11], 12.8%; in assay [12] it was 2.88%; in assay [13], 20%; in [20], 0.39%. In addition, the inhibition in assay [14] was 7.62%; in [15], 6.86%; in assay [16] it was 6.06%; in assay [17] it was -2.02%; in assay [18], 0.82%; in [19], 0.3%.

With `Fc1ccc(-c2nc3n(c2-c2ccncc2)CCS3)cc1`, the inhibition in assay [1] came out at 8.35%; in assay [2], 1.92%; in assay [3], 3.19%; in [4] it was 9.18%; in [5], 6.63%; in assay [6], 4.05%. Besides, the inhibition in [7] is 8.81%; in assay [8], 9.59%; in assay [9] it was 12.6%; in assay [10] it was 5.15%; in assay [11], 9.79%; in [12] it was -2.87%. Also, the inhibition was 6.64% in assay [13]; 7.49% in [20]; 6.54% in [14]; 3.03% in [15]; 8.62% in assay [16]; -2.19% in assay [17]. Further, the values for the inhibition in assay [18] and in [19] were -4.01% and -6.2%, respectively.
